Source: PubChem
Most compounds without a hit are left out; they make up all but 4.6% or so of the library.
HIF-2a block: inhibitors of HIF-2a; inhibition, % at 18.8 µM; 786-0 RCC cells HIF-2a reporter, luciferase luminescence, overnight; 360,000 tested, 0.72% active;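 active means inhibition of the luminescence signal of 40% or more relative to plate controls, in a single-dose primary screen at 18.75 µM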
KKLEB tox: CF airway cell cytotoxicity counter-screen; 360,000 tested, 0.36% active; activity change (cytotoxicity), % at 5 µM; KKLEB CF airway cells viability, ATPlite luminescence, overnight; stronger effect = lower value; cells stimulated with P. aeruginosa culture filtrate;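 active means corrected activity change at or below -50% at 5 µM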
Peg3 promoter: Peg3 promoter activity inhibition; HeLa PEG-Prom luciferase reporter, luminescence, overnight; inhibition, % at 20 µM; 360,000 tested, 1.7% active;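 active means inhibition of at least 50% at 20 µM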
ABHD5-PLIN5 inh: inhibitors of human ABHD5-perilipin-5 interaction | inhibition, % at 4 µM | Split G. princeps luciferase complementation, luminescence, 4 h | 360,000 tested, 0.78% active;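 active means inhibition above the mean inhibition across every tested compound plus 3 SD, cut at about 22% in these data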;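 further: 0% = DMSO only wells and the 100% control is not disclosed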
Mdm2-MdmX inh: disrupts the human Mdm2-MdmX interaction. SaOS-2 split-luciferase Mdm2/MdmX complementation, luminescence. inhibition, % at 8 µM. 330,000 tested, 3% active;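 active means inhibition of at least 50% at 8 µM in the primary screen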
CF NFkB block: inhibitors of cystic fibrosis induced NF-kB; KKLEB NF-kB-GFP reporter, PAF-induced, GFP fluorescence overnight; inhibition, % at 5 µM; 360,000 tested, 0.86% active;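 active means at least 50% inhibition at 5 µM, scaled per plate between neutral and stimulator controls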;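 further: PAF is a Pseudomonas aeruginosa culture filtrate used as stimulus; plate controls were PAF-stimulated DMSO wells for no effect and unstimulated DMSO wells for full effect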
CF NFkB inh conf: CF NF-kB inhibition confirmation, single concentration | shares compounds with CF NFkB block | KKLEB CF airway cells, PAF-induced NF-kB-GFP fluorescence, overnight | inhibition, % at 5 µM | 1,300 tested, 64% active | AID 602472; in the data active means inhibition above about 40%;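 further: stimulus PAF is a Pseudomonas aeruginosa filtrate and not platelet activating factor; plate controls were DMSO wells with stimulus for no effect and unstimulated DMSO wells for full effect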
ABHD5-PLIN5 conf: confirmation of human ABHD5-PLIN5 interaction inhibitors; inhibition, % at 4 µM; biochemical ABHD5-PLIN5 interaction, luminescence; 2,200 tested, 67% active; shares compounds with ABHD5-PLIN5 inh; in the data active means inhibition above about 23%;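 further: 0% = DMSO vehicle wells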
HNF4 split-luc: active in HNF4 split-luciferase counter-screen for ABHD5-PLIN5 inhibitors; 2,200 tested, 77% active; shares compounds with ABHD5-PLIN5 inh; inhibition, % at 4 µM; AID 651674; HNF4 dimerization, luminescence, biochemical;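 active means mean inhibition across replicate wells exceeding the computed hit threshold, cut at about 13% in these data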;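 further: light from luciferase halves that rejoin when HNF4 fusion proteins dimerize; 0% = DMSO only wells and the 100% control is not given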
Target sequence (P41235 whole entry, looked up, the tested form may be a part): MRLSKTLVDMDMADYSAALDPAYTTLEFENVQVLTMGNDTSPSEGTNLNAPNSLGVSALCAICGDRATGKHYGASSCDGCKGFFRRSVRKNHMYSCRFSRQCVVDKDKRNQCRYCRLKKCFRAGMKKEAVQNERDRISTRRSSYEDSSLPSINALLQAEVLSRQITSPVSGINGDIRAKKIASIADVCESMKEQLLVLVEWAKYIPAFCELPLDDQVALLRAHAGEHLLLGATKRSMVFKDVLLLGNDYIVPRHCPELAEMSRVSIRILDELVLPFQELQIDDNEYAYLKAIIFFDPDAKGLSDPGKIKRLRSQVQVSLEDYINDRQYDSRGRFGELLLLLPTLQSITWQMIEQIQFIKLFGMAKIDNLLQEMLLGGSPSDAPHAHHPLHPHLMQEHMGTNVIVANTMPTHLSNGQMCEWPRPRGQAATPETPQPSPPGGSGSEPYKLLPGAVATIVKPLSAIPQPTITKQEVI
HIF-2a conf: confirmation of HIF-2a inhibitors; shares compounds with HIF-2a block; 786-0 RCC cells, HIF-2a luciferase reporter luminescence, overnight; inhibition, % at 18.8 µM; 1,800 tested, 56% active;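 active means mean inhibition across four replicates of at least 40 percent at the single tested concentration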
HIF-1a counter: HIF-1a inhibition counter-screen for HIF-2a hits; shares compounds with HIF-2a block; MiaPaCa-2 HIF-1a luciferase reporter, desferoxamine, overnight; inhibition, % at 18.8 µM; 1,800 tested, 72% active;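 active means mean inhibition of the reporter signal across four replicates at the single tested dose of 50% or more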
Numbers without * were called inactive; / = not tested or not shown.

SMILES | HIF-2a block | KKLEB tox | Peg3 promoter | ABHD5-PLIN5 inh | Mdm2-MdmX inh | CF NFkB block | CF NFkB inh conf | ABHD5-PLIN5 conf | HNF4 split-luc | others
COc1c(/C=C2/C(=O)NC(=O)N(C)C2=O)c(CCN(C)C(=O)c2ccccc2)cc2c1OCO2 | -15.7 | 3.3 | 0.3 | 20.4 | 4.7 | -10.9 | / | / | /
CS(=O)(=O)c1ccc(C2=C(CNC(=O)c3nccs3)[C@H]3CC[C@@H](C2)N3Cc2ccco2)cc1 | 4.5 | 9.2 | -25.3 | -6.0 | / | -12.5 | / | / | /
COC(=O)c1ccc(N2C(=O)CC(N3CCC(n4c(=O)[nH]c5ccccc54)CC3)C2=O)cc1 (configuration not stated) | -1.5 | -5.1 | 1.9 | 7.5 | -0.3 | -13.5 | / | / | /
COc1cc2c(c(OC)c1OC)-c1ccc(O)c(=O)cc1[C@@H](NC(C)=O)CC2 | 10.6 | 3.6 | 16.6 | -3.5 | 49.7 | 7.8 | / | / | /
O=c1[nH]c2ccccc2n1C1CCN(C(c2cccc3ccccc23)c2nnnn2Cc2ccccc2)CC1 (configuration not stated) | -35.1 | -47.8 | 81.5* | 10.0 | / | 85.9* | 104.8* | / | /
COc1ccccc1C1=NCc2nnc(C)n2-c2ccc(Cl)cc21 | 15.9 | 3.2 | -5.4 | -2.7 | 12.7 | -1.4 | / | / | /
O=c1[nH]c(O)c(/C=C2\C=NN=C2c2ccccc2)c(=O)[nH]1 | 3.0 | 4.2 | 4.0 | 30.3* | 18.8 | 13.7 | / | 61.9* | 63.4*
C=C1C(=O)OC2CC3(C)OC3CCC(C)=CC(OC(C)=O)C12 (configuration not stated) | 15.9 | 2.0 | 94.7* | 33.3* | / | 91.0* | 89.2* | 44.9* | 70.5*
COc1cc2c(c(OC)c1OC)-c1ccc(O)cc1C(NC(C)=O)CC2 (configuration not stated) | 13.1 | -18.3 | -37.9 | -3.4 | / | 66.6* | 87.8* | / | /
O=c1[nH]c(=O)n(-c2cccc(Cl)c2)c(O)c1/C=N/c1ccccn1 | 13.4 | 9.8 | 2.2 | 26.4* | 12.2 | -0.8 | / | 4.1 | 27.0*
CNS(=O)(=O)c1ccc(N=Cc2c(O)n(-c3cccc(C)c3)c(=O)[nH]c2=O)cc1 | 11.1 | 4.7 | 9.6 | 16.7 | -1.8 | -2.2 | / | / | /
COc1ccc(CCNCc2ccccc2F)cc1OC | 5.9 | -14.4 | 18.4 | 3.0 | -1.8 | 4.9 | / | / | /
O=C1NC(=O)C(=Cc2ccccc2[N+](=O)[O-])C(=O)N1 | 7.5 | 1.5 | 7.6 | -0.1 | / | 3.3 | / | / | /
O=c1ccc2c(O)c3ccoc3cc2o1 | 5.4 | -3.8 | -4.6 | -1.5 | 2.2 | -16.2 | / | / | /
O=C1NCN(c2ccccc2)C12CCN(C(c1cccc3ccccc13)c1nnnn1-c1ccc3c(c1)OCCO3)CC2 (configuration not stated) | 14.7 | -0.8 | 25.7 | 2.2 | / | 10.2 | / | / | /
C=C1C(=O)OC2CC3(C)OC3C3OC3C3=CC(OC3=O)C12 (configuration not stated) | 61.3* | -34.4 | 96.3* | 99.6* | / | 88.1* | 61.1* | 101.0* | 110.6* | HIF-2a conf=67.7*;HIF-1a counter=0.4
CC1CC(C)OP(=O)(OCCC#N)O1 (configuration not stated) | 0.3 | -2.4 | 12.5 | 10.8 | / | -9.2 | / | / | /
COc1cc(C2c3cc4c(cc3CC3COC(=O)C32)OCO4)cc(OC)c1O (configuration not stated) | 19.8 | -29.7 | -49.1 | -1.9 | / | 54.5* | 70.7* | / | /
Cc1ccc(C2NC(=S)NC(c3ccc(C)cc3)C23C(=O)NC(=O)NC3=O)cc1 (configuration not stated) | 7.6 | 0.5 | -4.1 | -3.4 | 1.6 | -2.9 | / | / | /
CC1=C(O)C(=O)C=C2C1=CC=C1C2(C)CCC2(C)C3CC(C)(C(=O)O)CCC3(C)CCC12C (configuration not stated) | 91.9* | -74.8* | 105.1* | 95.4* | / | 78.1* | / | 101.5* | 106.0*
Cn1c(O)c(C=Nc2cccc(C(F)(F)F)c2)c(=O)n(C)c1=O | 9.9 | 7.4 | -8.9 | 24.1* | 4.7 | -10.9 | / | 6.0 | 13.8*
CCc1ccc(N2C(=O)CC(=O)NC2=O)cc1 | 5.2 | 8.8 | 4.8 | 23.8* | -17.1 | -11.9 | / | 7.7 | 15.5*
NS(=O)(=O)c1ccc(-c2ccc(C=C3C(=O)NC(=O)NC3=O)o2)cc1 | -10.9 | 4.9 | -0.5 | 25.2* | 17.8 | -41.2 | / | 91.2* | 95.2*
Cc1ccc(-c2cc(-c3ccc(C)cc3)[n+](-c3ccc(C(=O)[O-])cc3)c(-c3ccc(C)cc3)c2)cc1 | -28.8 | 6.7 | -8.3 | 5.5 | 36.1 | -4.7 | / | / | /
O=C(O)CCn1cc(C=C2C(=O)NC(=O)NC2=O)c(-c2ccc(Br)cc2)n1 | 8.4 | 2.9 | -2.2 | 24.5* | -3.5 | -6.7 | / | 68.8* | 70.5*
SMILES | HIF-2a block | KKLEB tox | Peg3 promoter | ABHD5-PLIN5 inh | Mdm2-MdmX inh | CF NFkB block | CF NFkB inh conf | ABHD5-PLIN5 conf | HNF4 split-luc | others
COc1ccc(-n2nnnc2C(c2cccc(OC)c2OC)N2CCC(n3c(=O)[nH]c4ccccc43)CC2)cc1 (configuration not stated) | 9.6 | -22.8 | 55.3* | 4.7 | / | 84.1* | 41.1* | / | /
C[C@]12CCC3[C@@H](CCC4=CC(=O)CC[C@@]43CO)C1CCC2=O (some centres not stated) | 5.6 | 2.9 | 7.7 | -5.9 | 0.8 | -3.1 | / | / | /
N#CC1c2ccccc2-n2nncc2CN1Cc1cc(Cl)cc(Cl)c1 (configuration not stated) | 92.7* | -49.9 | 95.9* | 96.1* | / | 90.4* | 115.9* | / | / | HIF-2a conf=97.5*;HIF-1a counter=107.1*
COc1ccc(-n2nnnc2C(c2cccs2)N2CCC(n3c(=O)[nH]c4ccccc43)CC2)cc1 (configuration not stated) | -23.4 | -18.3 | 70.6* | 7.3 | / | 79.2* | 96.8* | / | /
COc1ccccc1N1C(=O)CC(=O)NC1=O | 8.4 | 11.3 | 0.9 | 26.7* | 16.7 | 2.7 | / | 6.1 | 35.8*
CC1C=CCCC12C(=O)NC(=O)NC2=O (configuration not stated) | 11.1 | 12.4 | 3.2 | -11.5 | / | 9.3 | / | / | /
